Assay results taken from the supplement of paper PMC3484114.
± gives the standard deviation.

test system: OVCAR-3-derived ovarian cancer stem-like cells (spheroids); experiment: cell growth relative to untreated control; higher = more growth (less inhibition); settings: 2.29 µM; 96 h
In short: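 Stem-like cells derived from OVCAR-3 spheroids were dissociated with trypsin and seeded at 50,000 cells/mL in stem cell medium in ultra-low attachment 96-well plates, then preincubated for 24 h. Each compound was added at 2.29 uM to 4 replicate wells and left for 96 h at 37°C, 5% CO2. Viability came from TOX8 resazurin fluorescence (ex 560/em 590 nm) read after 4 h. Percent growth was expressed relative to untreated wells, after blank subtraction and removal of outliers by the Grubbs test.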

Going from `COc1ccc(-c2csc(=[N+]3CCCCC3)s2)cc1` to `CC(=O)Nc1ccc(-c2nc3ccccc3s2)cc1`, the cell growth rises from 80 ± 11% to 171 ± 32%.

Compared with `CCCCn1c2c(n(CCCC)c1=S)-c1c(n(CCCC)c(=S)n1CCCC)SSSS2`, `CCN(CC)c1ccc2cc3ccc(=[N+](CC)CC)cc-3oc2c1` is higher in cell growth: 27.2 ± 5.8% for the first, 45.5 ± 10% for the second.

First: COc1ccc(C2c3cc4c(c(OC)c3CC3OCC(=O)C32)OCO4)cc1OC (centres undefined)
Second: COc1cc2c(c(OC)c1OC)-c1c(cc3c(c1OC)OCO3)CC(C)C(C)(O)C2OC(=O)c1ccccc1 (centres undefined)
The cell growth of the first is lower: 41.3 ± 11% for the first, 130 ± 29% for the second.

Going from `COc1ccc2[nH]c3c(C)c4ccncc4c(C)c3c2c1` to `Cc1c2cnccc2c(C)c2c1c1ccccc1n2CCOC(=O)c1ccccc1`, the cell growth rises from 65.8 ± 11% to 127 ± 35%.

`C=C(C)[C@@H]1CC[C@]2(C(=O)O)CC[C@]3(C)[C@H](CC[C@@H]4[C@@]5(C)CC[C@H](O)C(C)(C)[C@@H]5CC[C@]43C)[C@@H]12` and `CC(C)C1(Cl)CCC2C3(C)CCCC(C)(C(=O)O)C3CC(Cl)C2(Cl)C1Cl` (centres undefined) are within error of each other in cell growth: 76 ± 22% for the first, 94.6 ± 30% for the second.

`CC1(c2cccc3ccccc23)OC(=O)c2ccccc21` (centres undefined) and `Cc1cccc(C)c1NC(=O)C(=O)C(c1ccccc1Cl)S(=O)(=O)Cc1ccccc1Cl` (centres undefined) are within error of each other in cell growth: 116 ± 29% for the first, 85.2 ± 16% for the second.

`C=C(CN(C)C)C(=O)c1ccccc1Cl` and `COc1ccc(OC)c2nc3c(C(=O)NCCN(C)C)cccc3nc12` are within error of each other in cell growth: 84 ± 22% for the first, 119 ± 27% for the second.

Compared with `Cc1ccc(S(=O)(=O)ON=C2CC(c3ccccc3)N(C)C(c3ccccc3)C2)cc1` (centres undefined), `O=C(CC(=O)c1ccccc1NC1=Cc2ccccc2C(=O)C1=O)C(=O)NC1=C(Cl)C(=O)c2ccccc2C1=O` is lower in cell growth: 96.7 ± 22% for the first, 33.3 ± 13% for the second.

`CSC1SC[C@H]2C(=O)N(C)[C@@H](C(C)C)C(=O)OC[C@@H](NC(=O)c3cnc4ccccc4n3)C(=O)N[C@@H](C)C(=O)N(C)[C@@H]1C(=O)N(C)[C@@H](C(C)C)C(=O)OC[C@@H](NC(=O)c1cnc3ccccc3n1)C(=O)N[C@@H](C)C(=O)N2C` (some centres undefined) and `C/C(NNC(=O)c1ccccc1O)=C1\C=Nc2ccccc2S1` are within error of each other in cell growth: 19.7 ± 3.8% for the first, 16 ± 5.3% for the second.

`O=C(N=Nc1c(O)[nH]c2ccccc12)c1ccccc1O` and `O=C1Cc2c([nH]c3ccc(Br)cc23)-c2ccccc2N1` are within error of each other in cell growth: 105 ± 11% for the first, 109 ± 9.9% for the second.

`CC(C)[Si]1(C(C)C)OCC2OC(n3cnc4c(N)ncnc43)C(N)C2O[Si](C(C)C)(C(C)C)O1` (centres undefined) and `COc1ccc(C2C(C)C(=O)C(C)C(c3ccc(OC)cc3)N2N=O)cc1` (centres undefined) are within error of each other in cell growth: 85.1 ± 22% for the first, 110 ± 23% for the second.

`O=C1C=CC(CC(=O)c2ccc3ccccc3c2)O1` (centres undefined) and `COc1cc(CC(=O)c2cc3c(cc2-c2ccccc2)OCO3)cc(OC)c1OC` are within error of each other in cell growth: 112 ± 18% for the first, 83.1 ± 25% for the second.

First: CCOC(=O)C(C)NC(=O)N(C)C12CC3CC(CC(C3)C1)C2 (centres undefined)
Second: CCOC(=O)C1=C(O)CSC1=Nc1ccc(N=C2SCC(O)=C2C(=O)OCC)cc1
The cell growth of the first is lower: 8 ± 3.5% for the first, 108 ± 30% for the second.

Compared with `O=C(CC1(O)C(=O)Nc2c(Cl)ccc(Cl)c21)c1ccc(Cl)cc1Cl` (centres undefined), `Cc1[nH]c(=O)nc(N/N=C/c2ccc(Cl)cc2)c1C(=O)Nc1ccc(Cl)cc1` is lower in cell growth: 123 ± 11% for the first, 63.1 ± 11% for the second.

`CC1(C)CCCC2(C)C3=C(CCC12)C(=O)OC3` (centres undefined) and `CC(C)(O)CCC(O)C(C)(O)C1CCC2(O)C3=CC(=O)C4(O)CC(O)C(O)CC4(C)C3CCC12C.CC(C)(O)CCC(O)C(C)(O)C1CCC2(O)C3=CC(=O)C4CC(O)C(O)CC4(C)C3CCC12C` (centres undefined) are within error of each other in cell growth: 84.4 ± 24% for the first, 98 ± 21% for the second.

Compared with `NC(=O)c1c([N+](=O)[O-])cc(C(F)(F)F)cc1[N+](=O)[O-]`, `O=[N+]([O-])c1cc(C(F)(F)F)cc([N+](=O)[O-])c1CCl` is lower in cell growth: 63.9 ± 13% for the first, 38.4 ± 11% for the second.

First: CN(C)c1ccc(/C=C/C(=O)[O-])cc1.CN(C)c1ccc(/C=C/C(=O)[O-])cc1.[Cu+2]
Second: CC(=O)c1ccc(Oc2ccc(/C(C)=N/N=C(N)N)cc2)cc1
The cell growth of the first is higher: 97.6 ± 39% for the first, 32.4 ± 7.5% for the second.

Compared with `OC(CBr)C(O)C(O)C(O)CBr` (centres undefined), `COCCOC1=C(Cl)C(=O)c2c(O)ccc(O)c2C1=O` is higher in cell growth: 11.6 ± 4% for the first, 114 ± 18% for the second.

First: Clc1cc2nc[nH]c2cc1Cl
Second: Cc1ccc2ccc3ccc(C)nc3c2n1
The cell growth of the first is higher: 102 ± 31% for the first, 18.5 ± 10% for the second.

In the case of `NC(=O)N/N=C1\CC2C3CC4C2C4C13` (centres undefined), the cell growth is reported as 106 ± 20%.
